Measured values as given in PubChem BioAssay AID1053173 (Broad Institute, 2014).
Out of some 1,500 compounds screened, about 390 (26%) were called active. How the calls were made is not given here. These entries were drawn from the full list. Entries with a potency or affinity are not part of this list.

What follows are compounds tested against Histone-lysine N-methyltransferase NSD2 (Homo sapiens) (UniProt O96028) (assay: blockers of NSD2 H4 peptide methylation – biochemical, AlphaScreen, cherry-picked samples, dose response (AID 1053173;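 further: 0% = neutral control wells and -100% = positive control wells on each plate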)). Details: 120 min; series mostly up to 10 µM; activity change, negative = inhibition: at the top concentration.
Histone-lysine N-methyltransferase NSD2 (Homo sapiens), sequence (O96028 whole entry, looked up): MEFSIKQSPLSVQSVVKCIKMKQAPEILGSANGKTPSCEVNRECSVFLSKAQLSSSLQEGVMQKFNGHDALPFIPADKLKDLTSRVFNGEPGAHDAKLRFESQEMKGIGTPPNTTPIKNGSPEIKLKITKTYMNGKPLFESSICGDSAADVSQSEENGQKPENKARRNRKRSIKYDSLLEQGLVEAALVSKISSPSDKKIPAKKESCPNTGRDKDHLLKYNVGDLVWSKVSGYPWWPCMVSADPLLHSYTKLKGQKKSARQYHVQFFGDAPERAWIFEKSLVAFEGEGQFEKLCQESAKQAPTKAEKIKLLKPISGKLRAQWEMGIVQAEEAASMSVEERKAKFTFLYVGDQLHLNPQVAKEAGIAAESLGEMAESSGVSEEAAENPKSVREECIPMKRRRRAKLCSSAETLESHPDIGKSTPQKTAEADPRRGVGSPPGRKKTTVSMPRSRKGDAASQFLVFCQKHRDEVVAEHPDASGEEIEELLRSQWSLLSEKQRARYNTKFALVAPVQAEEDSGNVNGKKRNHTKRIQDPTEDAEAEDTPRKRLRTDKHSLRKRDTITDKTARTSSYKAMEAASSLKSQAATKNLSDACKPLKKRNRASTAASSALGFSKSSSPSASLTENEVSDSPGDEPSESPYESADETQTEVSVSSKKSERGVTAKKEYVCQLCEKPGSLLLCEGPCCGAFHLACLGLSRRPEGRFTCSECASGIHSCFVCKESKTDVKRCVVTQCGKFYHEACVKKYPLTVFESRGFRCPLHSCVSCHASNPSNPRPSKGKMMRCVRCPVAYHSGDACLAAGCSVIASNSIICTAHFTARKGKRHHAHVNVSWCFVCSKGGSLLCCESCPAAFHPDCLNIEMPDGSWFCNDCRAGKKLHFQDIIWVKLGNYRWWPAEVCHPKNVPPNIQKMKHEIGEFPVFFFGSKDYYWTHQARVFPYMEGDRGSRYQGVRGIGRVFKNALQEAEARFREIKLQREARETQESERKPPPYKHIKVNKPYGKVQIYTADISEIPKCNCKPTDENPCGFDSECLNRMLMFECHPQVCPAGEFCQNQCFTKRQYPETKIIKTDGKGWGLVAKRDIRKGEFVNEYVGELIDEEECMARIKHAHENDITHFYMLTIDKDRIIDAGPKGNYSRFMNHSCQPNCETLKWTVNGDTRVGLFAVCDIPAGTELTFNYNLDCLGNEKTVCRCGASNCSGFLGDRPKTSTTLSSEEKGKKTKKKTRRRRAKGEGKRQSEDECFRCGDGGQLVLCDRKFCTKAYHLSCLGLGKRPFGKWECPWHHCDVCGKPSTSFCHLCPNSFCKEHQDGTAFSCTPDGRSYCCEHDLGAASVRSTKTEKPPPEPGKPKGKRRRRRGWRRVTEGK

Activity change, negative = inhibition, inactive:
CCOc1cc(/C=C/C(=O)OCC(=O)NCCN2C(=O)CSC2=O)ccc1OCC(C)C 2.25%
Cc1cccc(-n2c3nc(=O)[nH]c(=O)c-3cc3cc([N+](=O)[O-])ccc32)c1 -12%
Cc1c(NC(=O)CN2C(=O)C(=O)c3ccccc32)c(=O)n(-c2ccccc2)n1C 0.571%
Cc1c(N=NC2=C(O)CC(C)(C)CC2=O)c(=O)n(-c2ccccc2)n1C 3.54%
C/C(=C\C(=O)c1cccnc1)Nc1ccc(O)cc1 -3.39%
COc1ccc(CCNC(=O)CN2C(=O)C(=O)N(C3CCCC3)C2=O)cc1OC 2.65%
CN(C)Cc1csc(NC(=O)Nc2cccc(Cl)c2)n1 -0.974%
Cn1c(N2CCCC2)nc2c1c(=O)n(Cc1ccc(Cl)cc1)c(=O)n2C -0.716%
COCCN(C(=O)CCC(=O)Nc1cc(C)on1)C(C(=O)NC(C)(C)C)c1ccccc1Cl (stereo not drawn) -3.87%
COc1ccc(Cc2ccccc2C(=O)O)cc1 8.87%
COc1ccc(C(C[N+](=O)[O-])c2c(C)[nH]n(-c3ccccc3)c2=O)cc1 (stereo not drawn) -10.7%
O=C(NNS(=O)(=O)c1ccc(F)cc1F)c1csc(-c2cccnc2)n1 -7.29%
Cc1nn2c3ccccc3n(CCN3CCCCC3)c2nc1=O -2.99%
O=C(CCc1ccccc1)NCCCN1CCOCC1 5.13%
O=C(NCCN1CCCCC1)/C(=C/c1ccco1)NC(=O)c1ccccc1 -0.137%
O=C(COc1ccccc1O)NCCN1CCOCC1 10.2%
O=C(NCCCN1CCCC1=O)Nc1ccc(Cl)cc1Cl 0.099%
O=C(O)Cc1sc(NC2CCCCC2)nc1-c1ccc(Cl)cc1 -7.89%
Cn1c(=O)c2c(nc(CN3CCC(C(N)=O)CC3)n2Cc2ccccc2Cl)n(C)c1=O 0.375%
Cc1ccc(-n2c(C)c(C)c3c(N)ncnc32)cc1 -6.2%
CC(=O)c1ccc(-n2c(-c3cc(-c4ccco4)[nH]n3)n[nH]c2=S)cc1 -6.71%
Cc1cc(=O)[nH]c(COc2ccccc2)n1 -1.09%
COC(=O)COc1ccc(S(=O)(=O)NCC2CCCO2)cc1Cl (stereo not drawn) 1.32%
Cc1ccc(Nc2nc(-c3ccc(O)c(O)c3)cs2)nc1 -17.4%
CCOC(=O)c1sc(NC(=O)COc2ccc3c(c2)OCO3)nc1C 5.82%
COc1ccccc1OCCOc1ccc(/C=C2\C(=N)N3N=C(S(C)(=O)=O)SC3=NC2=O)cc1 -8.8%
O=C(C=Cc1ccccc1)c1cc(Br)ccc1O -0.786%
Cc1sc2ncnc(SCC(=O)Nc3ccc(CN4CCCC4)cc3)c2c1C -4.45%
Nc1nc(O)c(Sc2ccccc2[N+](=O)[O-])c(=O)[nH]1 -5.06%
Cc1c(-c2ccc(/C=N/NC(=O)C(=O)Nc3ccccc3F)o2)cccc1[N+](=O)[O-] -1.12%
Nn1cnnc1N/N=C/c1ccc(Cl)c([N+](=O)[O-])c1 -9.15%
CC1CCC2C(C1)c1sc(=O)[nH]c1SC2(C)C (stereo not drawn) 1.19%
COc1ccc(-n2ncc3c(NCCCn4ccnc4)ncnc32)cc1 4.21%
N#Cc1ccccc1OCC(=O)OCC(=O)N1CCN(C(=O)c2ccco2)CC1 -0.885%
CCCC(=O)Nc1cc(C)cn(Cc2c(F)cccc2Cl)c1=O -4.87%
COc1ccc(-n2nnnc2SCC(=O)c2ccc3c(c2)OCCO3)cc1 -1.12%
COc1ccc(OCC(=O)NNc2c3ccccc3nc3ccccc23)cc1 2.29%
CCOC(=O)N1CCN(C(=S)NCCOC)CC1 -0.483%
O=C(CC1(O)C(=O)Nc2cc(Cl)cc(Cl)c21)c1ccncc1 (stereo not drawn) -2.95%
NS(=O)(=O)c1ccc(S(=O)(=O)N2CCN(C3CCCC3)CC2)cc1 -3.4%
Cc1ccc(C(=O)C2CCN(S(=O)(=O)c3ccc(C(=O)O)cc3)CC2)cc1 -3.03%
CC1CCCN(S(=O)(=O)c2ccc(NC(=O)CN3CCN(C)CC3)cc2)C1 (stereo not drawn) 0.323%
Cc1cccc(NC(=S)N2CCN(c3ccccc3F)CC2)c1C -0.373%
O=C(NCc1ccc(Cl)cc1)c1ccc(S(=O)(=O)N2CCCCC2)cc1 -0.074%
CC(C)c1ccc(S(=O)(=O)N2CCN(CC(=O)Nc3ccc(Cl)cc3F)CC2)cc1 4.54%
O=C(c1ccc(S(=O)(=O)N2CCOCC2)cc1)N(c1cccc(Cl)c1)C1C=CS(=O)(=O)C1 (stereo not drawn) -0.178%
CCc1cc(OCCN2C(=O)NC(C)(C)C2=O)ccc1Cl 1.68%
S=C1NCN(Cc2ccco2)CN1CCc1ccccc1 5.17%
Cc1ncc(CO)c2c1Oc1nc(-c3ccccc3)nc(SCC(=O)N3CCOCC3)c1C2 -9.28%
CCOC(=O)C(CCCP(=O)(c1ccccc1)c1ccccc1)(NC(C)=O)C(=O)OCC 5.47%
O=C(Cn1cc(C(F)(F)F)ccc1=O)Nc1ccc2c(c1)OCCO2 6.43%
Cc1ccc(Nc2nnc(SCC(=O)Nc3ccc(S(=O)(=O)N4CCOCC4)cc3)s2)cc1 2.86%
CCN(CC)c1ccc(NC(=O)COC(=O)c2ccc3ccccc3n2)cc1 -7.11%
COC(=O)C(C)(C)NC(=O)c1cccs1 -0.795%
COc1ccc(OC)c(-c2csc(-c3cccs3)n2)c1 1.38%
COc1ccc(NC(=O)CN2CCN(S(=O)(=O)N3CCCCCC3)CC2)cc1 -1.77%
CCOC(=O)c1ccc(S(=O)(=O)N2CCN(c3ccccn3)CC2)cc1 -2.16%
O=C(Nc1ccccc1)OCCCCOC(=O)Nc1ccccc1 4.68%
CCc1nc2ccc(C)cc2c(C(=O)NC2CCCCC2C)c1C (stereo not drawn) -2.38%
O=C(O)c1ccccc1NS(=O)(=O)c1ccc2ccccc2c1 1.41%
CCOc1ccccc1Nc1nnc(SCc2ccc(C(=O)OC)o2)s1 -2.68%
COCCNC(=O)c1ccc(CN2CCc3ccccc3C2)cc1 -4.36%
Cc1ccc(C(=O)Cn2cc([N+](=O)[O-])nc2C)cc1 7.26%
CC(C)(C)C1CCC2(CC1)C(Nc1cccc(C(F)(F)F)c1)=NC(=S)N2CC#N (stereo not drawn) 2.06%
COc1ccc(CCC(=O)NCCOc2ccccc2Cl)cc1 -0.849%
CSc1nsc(SCC(=O)Nc2cccc(NC(C)=O)c2)n1 -3.52%
Cc1cccnc1NC(=O)c1ccc(S(=O)(=O)N2CC(C)OC(C)C2)cc1 (stereo not drawn) 1.6%
O=C1CCCC(O)=C1N=Nc1cccc(C(=O)O)c1 -10.6%
O=C(NNC(=O)c1cccs1)c1ccc(Cl)c([N+](=O)[O-])c1 -1.5%
O=C(CC(=O)NCCc1ccccc1)NCCc1ccccc1 2.4%
O=C(CNC(=O)c1ccco1)NCC(=O)OCc1ccccc1Cl -2.17%
CC(C)CC(=O)N1CCC(O)(CS(=O)(=O)Cc2ccccc2Cl)CC1 -0.256%
COc1ccccc1C(=O)NNC(=O)Cc1ccccc1 0.425%
